The full ranking holds about 35,000 sequences; the median of “fluorescence intensity (a.u.)” is about 10,000, and the highest 2% start at about 52,000. This excerpt belongs to a sample that is enriched for the highest values.
These sequences were tested against T1, OsWOX13 (Oryza sativa, UniProt Q5QMM3 1-267) (assay: protein-binding microarray (RPBM); PBS, 2% BSA, 51.3 ng/ul salmon testes DNA, 50 uM zinc acetate, 200 nM TF, 25 C, 1 h; high values mean tight binding). Conditions: protein: recombinant; tags: N-terminal polyhistidine and DsRed monomer fusion (pET32a); label: CyDye5-dUTP incorporated in the synthesized complementary strand; 3' TTTTT single-stranded linker to array surface; dsDNA, one strand shown.
T1 sequence: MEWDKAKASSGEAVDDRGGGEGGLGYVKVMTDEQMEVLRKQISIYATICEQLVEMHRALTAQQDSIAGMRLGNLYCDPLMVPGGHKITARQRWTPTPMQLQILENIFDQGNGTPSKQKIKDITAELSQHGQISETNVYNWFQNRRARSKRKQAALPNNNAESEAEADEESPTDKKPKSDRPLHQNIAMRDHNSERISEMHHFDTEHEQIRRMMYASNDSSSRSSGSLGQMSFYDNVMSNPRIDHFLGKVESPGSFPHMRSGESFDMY
In short: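 Ni–NTA purification followed expression in E. coli BL21-CodonPlus of transcription factors fused N-terminally to a polyhistidine tag and DsRed. At 200 nM in PBS with 2% BSA, salmon testes DNA and 50 µM zinc acetate, the protein was incubated for 1 h at 25 °C with a custom Agilent array that had been primer-extended with Cy5-dUTP and blocked with 2% BSA. After washing, the array was read on an Axon 4000B scanner. The binding signal is per-feature fluorescence intensity in arbitrary units.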

Q: “TATGTAATTATTATTTATTTTATTGTGATTTGATTCATCACGGAGTCACCTAGTGCAG” was tested. Which binding signal did it give?
A: 31400 fluorescence intensity (a.u.)

Q: How did the binding signal turn out when “AGTTAATAACAAGAAATTATTCATTTAAATTTAGGGCAAACGGAGTCACCTAGTGCAG” was run?
A: 9460 fluorescence intensity (a.u.)

Q: How did the binding signal turn out when “ACTTGTAGTAATTTAATTTGAAATTCTGTTCTTGCCTCTGCGGAGTCACCTAGTGCAG” was run?
A: 6760 fluorescence intensity (a.u.)

Q: Which binding signal does the source give for “TTTGATTGTTTCCATTTGCAATTTCTAAATACGAACCTGCCGGAGTCACCTAGTGCAG” here?
A: 57500 fluorescence intensity (a.u.)

Q: For “CTATATCTTGATGCTTTGTTGATTAGTACCATGGATTGGCCGGAGTCACCTAGTGCAG”, which binding signal is on record?
A: 6900 fluorescence intensity (a.u.)

Q: “CTCTAATGAATGTGCATGTTATGTTTCCAAATCTCACTAGCGGAGTCACCTAGTGCAG” was tested. Which binding signal did it give?
A: 3850 fluorescence intensity (a.u.)

Q: Which binding signal does the source give for “AAAATATAATCAAAATAATTTACTTATCCATGTAATCATACGGAGTCACCTAGTGCAG” here?
A: 3770 fluorescence intensity (a.u.)

Q: Which binding signal does the source give for “GATATATGATTGACTCAAGTCTTATTGATAAACTTGGTCCCGGAGTCACCTAGTGCAG” here?
A: 57500 fluorescence intensity (a.u.)

Q: With “ATAAAATTTTAAAATTTAAATTGTAGCCACAACTGATAAGCGGAGTCACCTAGTGCAG” as the sequence, how does the binding signal read?
A: 15500 fluorescence intensity (a.u.)

Q: For “GCCATATGATTATTTAATCTGATCCGGAGGATTAAACAAGCGGAGTCACCTAGTGCAG”, which binding signal is on record?
A: 14100 fluorescence intensity (a.u.)

Q: For “GCTGCTCGGATTTGATTGATTGATTGATTGGCGGGTGGTCCGGAGTCACCTAGTGCAG”, which binding signal is on record?
A: 64500 fluorescence intensity (a.u.)

Q: With “AGTTATTGATAACATAAGCCTTAAAAGTTCGCCCTAACCTCGGAGTCACCTAGTGCAG” as the sequence, how does the binding signal read?
A: 4600 fluorescence intensity (a.u.)

Q: Which binding signal does the source give for “GTTGATGGGCAGCTTAATTACGGCCCGCCTGTTTAGCCAACGGAGTCACCTAGTGCAG” here?
A: 17500 fluorescence intensity (a.u.)

Q: With “TGTTAGATGATAAAACATGATTAATATTTTATGCGTGACTCGGAGTCACCTAGTGCAG” as the sequence, how does the binding signal read?
A: 8120 fluorescence intensity (a.u.)

Q: For “CTCTCGATTGATTACCTAGTACTACTGCAATTCACATTGTCGGAGTCACCTAGTGCAG”, which binding signal is on record?
A: 52200 fluorescence intensity (a.u.)

Q: Which binding signal does the source give for “CAATTGTCCGGATTGAGATATGACTGAAGCGGATGCTGGACGGAGTCACCTAGTGCAG” here?
A: 3220 fluorescence intensity (a.u.)

Q: Which binding signal does the source give for “ATAAGTTAATTTAAATAAATGGAGTAGAATATTATGATAGCGGAGTCACCTAGTGCAG” here?
A: 26300 fluorescence intensity (a.u.)

Q: With “ATACCTTATTGAAATATGATTGTTCGACTGGTTACTGAATCGGAGTCACCTAGTGCAG” as the sequence, how does the binding signal read?
A: 19500 fluorescence intensity (a.u.)

Q: With “TAATTTATTAATTTATTATTAGAGTATATATATTTCAAGACGGAGTCACCTAGTGCAG” as the sequence, how does the binding signal read?
A: 6800 fluorescence intensity (a.u.)

Q: For “TTGTGACTTGACTTTGCCAATCTTAGTCTATTTTCTCGAGCGGAGTCACCTAGTGCAG”, which binding signal is on record?
A: 5270 fluorescence intensity (a.u.)

Q: “AATCAGCTCTAAATTTAAATTGTGGCTGATAAATACGAGTCGGAGTCACCTAGTGCAG” was tested. Which binding signal did it give?
A: 4450 fluorescence intensity (a.u.)

Q: How did the binding signal turn out when “TTAAAATAATTGACAAGATAGATTAATATTTGGTATATCACGGAGTCACCTAGTGCAG” was run?
A: 26400 fluorescence intensity (a.u.)

Q: Which binding signal does the source give for “AGATAATTTAATTGTTAACCATGTATGGCTGTAAGGGTATCGGAGTCACCTAGTGCAG” here?
A: 43900 fluorescence intensity (a.u.)

Q: With “GACACTGGGTAAATTATTCAATTCTAACTAAATTATATGACGGAGTCACCTAGTGCAG” as the sequence, how does the binding signal read?
A: 4590 fluorescence intensity (a.u.)

Q: “AACGTATTTGGCCCAATTAAGTATATACATATGTAATGCGCGGAGTCACCTAGTGCAG” was tested. Which binding signal did it give?
A: 3420 fluorescence intensity (a.u.)

Q: For “CAAATTGAAGAGGATGCATGAATTGGATTTGCAGGAGAAGCGGAGTCACCTAGTGCAG”, which binding signal is on record?
A: 5250 fluorescence intensity (a.u.)

Q: Which binding signal does the source give for “GTGATTGAAATGGATCCTGGTCGGAAATGAATCCTGGTCGCGGAGTCACCTAGTGCAG” here?
A: 43700 fluorescence intensity (a.u.)

Q: Which binding signal does the source give for “ATATAGTTGTGATTAATTAGTGAGTAGAGTGTGATACCTGCGGAGTCACCTAGTGCAG” here?
A: 22100 fluorescence intensity (a.u.)

Q: For “TATAATTGATTATTGTGACCTCATGATAGAGACAAGACCACGGAGTCACCTAGTGCAG”, which binding signal is on record?
A: 53500 fluorescence intensity (a.u.)

Q: With “ATCTCAATCAGCAACACAAATGACCCTGACCCACGATCCACGGAGTCACCTAGTGCAG” as the sequence, how does the binding signal read?
A: 20900 fluorescence intensity (a.u.)

Q: “GCCGTTAGTTAATTATTATCCGGTAAAGAAGATTAGTAGTCGGAGTCACCTAGTGCAG” was tested. Which binding signal did it give?
A: 12200 fluorescence intensity (a.u.)

Q: With “CGTTTCTTGATTCGATGGTTGATGGATTTTGGTTTGTGGACGGAGTCACCTAGTGCAG” as the sequence, how does the binding signal read?
A: 4980 fluorescence intensity (a.u.)

Q: How did the binding signal turn out when “ATTGATTTGATGAAACTAATTTACGGCACAATAGCAAATCCGGAGTCACCTAGTGCAG” was run?
A: 57600 fluorescence intensity (a.u.)

Q: “ATCACCTAATCAATTGAATCCATCAATTCAAGTAGATTCACGGAGTCACCTAGTGCAG” was tested. Which binding signal did it give?
A: 9390 fluorescence intensity (a.u.)

Q: “GCACACATGATCAATCAATTAATAGATTAGGTAGGTACGGCGGAGTCACCTAGTGCAG” was tested. Which binding signal did it give?
A: 51100 fluorescence intensity (a.u.)

Q: Which binding signal does the source give for “TTATGAAAATATATTTAATTATTGATTTGATGAAACTAATCGGAGTCACCTAGTGCAG” here?
A: 5790 fluorescence intensity (a.u.)

Q: How did the binding signal turn out when “AAATATATTCAATTATTGATTTGATGAAACTAATTTCGTACGGAGTCACCTAGTGCAG” was run?
A: 23500 fluorescence intensity (a.u.)

Q: Which binding signal does the source give for “GGCAATCAATTATTAATTGATTAATTCCATGAATAGCACACGGAGTCACCTAGTGCAG” here?
A: 64900 fluorescence intensity (a.u.)

Q: For “TATATATATATATATATATAGACACACACATCAACAACAACGGAGTCACCTAGTGCAG”, which binding signal is on record?
A: 16000 fluorescence intensity (a.u.)

Q: “TTAATTGCTATGTTTTGACCAGTCAACGCATAGGTCGTTTCGGAGTCACCTAGTGCAG” was tested. Which binding signal did it give?
A: 15500 fluorescence intensity (a.u.)

Q: How did the binding signal turn out when “ATTGCACAGATTGTGACTAATTTGCGAGACGAATCTTTTACGGAGTCACCTAGTGCAG” was run?
A: 7340 fluorescence intensity (a.u.)

Q: How did the binding signal turn out when “TTGGAATTTGGGGATTGGGAAGAGAGAAATCAGATTGGAACGGAGTCACCTAGTGCAG” was run?
A: 4300 fluorescence intensity (a.u.)

Q: Which binding signal does the source give for “CGGAAGATTGGAATGGAAATCGGAGAGAGCAGGGGCGGTGCGGAGTCACCTAGTGCAG” here?
A: 12800 fluorescence intensity (a.u.)

Source: PMC7819943, “Rice protein-binding microarrays: a tool to detect cis-acting elements near promoter regions in rice”
